From PubChem BioAssay come the findings set out here.

Calls of active or inactive are those of the source.

A short description of test [1]: small molecules captured by biotinylated probe aFSTL3 – biochemical, small-molecule microarray, fluorescence 635/667, stem cell growth factor project, primary screen (AID 1064).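 Note: measures binding of the biotinylated anti-FSTL3 antibody to printed compounds.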 To be noted: higher = more signal.
Test [2] is described as follows: binders from COS7 lysate, DM2A8 probe, primary screen, torsin A project, cell lysate, small-molecule microarray, fluorescence 635/667 (AID 1065). To be noted: higher = more signal, COS7 lysate expressing mutant human TOR1A.
The nature of test [3]: small molecules captured by biotinylated probe aFGF2 – biochemical, small-molecule microarray, fluorescence 635/667, stem cell growth factor project, primary screen (AID 1067).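 Note: measures binding of biotinylated aFGF2 protein to printed compounds on slides; z-score merges feature fluorescence and signal-to-noise across triplicate slides.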 To be noted: higher = more signal.
Test [4] is described as follows: small molecules captured by biotinylated probe aFGF10 – biochemical, small-molecule microarray, fluorescence 635/667, stem cell growth factor project, primary screen (AID 1071).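 Note: score merges 667 nm spot intensity and signal to noise from triplicate slides.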 To be noted: higher = more signal.
In test [5] the target is Neurogenic locus notch homolog protein 2 (Homo sapiens) (UniProt Q04721). Put plainly: small molecules binding Notch2 protein – biochemical, small-molecule microarray, 635 nm fluorescence, stem cell growth factors, primary screen (AID 1073). To be noted: higher = more signal.
For test [6], the target named is Pro-neuregulin-1, membrane-bound isoform (Homo sapiens) (UniProt Q02297). Put plainly: small molecules binding neuregulin-1 protein – biochemical, small-molecule microarray, fluorescence 635/667, psychiatric disease protein project, primary screen (AID 1075).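 Note: score combines 667 nm spot fluorescence with signal to noise.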 To be noted: NRG1 binding, 635 nm fluorescence, higher = more signal.
Test [7] has as its system Neuregulin-1 EGF-like domain. As to the kind of experiment: small molecules binding NRG1 EGF domain – biochemical, small-molecule microarray, 635 nm fluorescence, primary screen (AID 1081).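 Note: binding of the protein to compounds printed on small-molecule microarray slides.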 The following applies: higher = more signal.
Test [8] in a line: FRG1 expression reporter modulators in myotubes – cell-based, C2C12 myotubes, firefly/Renilla luciferase, luminescence, FRG1 inhibition for FSHD, primary screen (AID 1084). To be noted: FRG1 promoter luciferase, higher = more signal, called active from +8 up or from −8 down.
A short description of test [9]: small molecules captured by biotinylated probe aFST – biochemical, small-molecule microarray, fluorescence 635/667, stem cell growth factor project, primary screen (AID 1086).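 Note: score merges 667 nm fluorescence with signal-to-noise of each printed compound spot.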 The following applies: higher = more signal.
Test [10] in a line: binders of probe aHhip on microarray, primary screen, stem cell growth factor project, biochemical, small-molecule microarray, fluorescence 635/667 (AID 1087).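 Note: score merges spot fluorescence at 667nm with spot signal to noise ratio.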 The following applies: higher = more signal.
The test system of test [11] is PRMT1 (protein arginine N-methyltransferase 1). As to the kind of experiment: small molecules binding arginine methyltransferase PRMT1 – biochemical, small-molecule microarray, 635 nm fluorescence, primary screen (AID 1088).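 Note: binding of Prmt1 protein to compounds spotted on small-molecule microarray slides.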 To be noted: higher = more signal.
The nature of test [12]: growth effects on S. cerevisiae YJM789 – YJM789 clinical isolate, OD600, 24 h, basal, primary screen (AID 1089).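 Note: growth of clinical yeast isolate S. cerevisiae YJM 789 seeded 1000 cells per well; test concentration not given here.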 The following applies: higher = more signal, called active from +8 up or from −8 down.
Test [13] is described as follows: S. pombe growth modifiers, basal conditions – strain 972, OD600, 24 h, no modulator, primary screen (AID 1090).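 Note: basal condition with compound alone and no growth modifier present; test concentration not given here.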 To be noted: S. pombe 972 growth, higher = more signal, called active from +8 up or from −8 down.
Test [14] can be described thus: budding yeast growth modifiers under rapamycin – strain BY4716, OD600, 96 h, primary screen (AID 1091). Note: test concentration not given here. The following applies: S. cerevisiae BY4716 + rapamycin, higher = more signal, called active from +8 up or from −8 down.
In test [15] the target is Torsin-1A-interacting protein 2 (Homo sapiens) (UniProt Q8NFQ8). As to the kind of experiment: small molecules binding lysate-expressed LULL1 – cell lysate, human LULL1 lysate, 635/667 nm fluorescence, primary screen (AID 1092).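 Note: score merges per-feature 667 nm fluorescence with signal-to-noise.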 The following applies: small-molecule microarray, hLULL1 lysate binding, 635 nm fluorescence; higher = more signal.
The nature of test [16]: optical density change of DRC41 E. coli – strain DRC41, OD650, 24 h, E. coli filamentation project, primary screen (AID 1093).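 Note: MC1000 strain lacking acrAB efflux and sulA so SOS filamentation is blocked; test concentration not given here.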 The following applies: E. coli DRC41 growth, higher = more signal, called active from +8 up or from −8 down.
A short description of test [17]: probe aLefty2 binding to arrayed compounds – biochemical, biotinylated probe, 635/667 nm fluorescence, primary screen (AID 1094).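 Note: score merges spot fluorescence near 667 nm with spot signal-to-noise ratio.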 To be noted: small-molecule microarray, higher = more signal.
The subject of test [18] is Noggin (protein binding on small-molecule microarray). Put plainly: small molecules binding Noggin protein – biochemical, 635/667 nm fluorescence, primary screen (AID 1095).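 Note: score merges 667 nm feature fluorescence with signal to noise over triplicate slides.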 To be noted: 635 nm fluorescence, higher = more signal.
Test [19] deals with Neurogenic locus notch homolog protein 3 (Homo sapiens) (UniProt Q9UM47). As to the kind of experiment: small molecules binding NOTCH3 protein – biochemical, 635/667 nm fluorescence, primary screen (AID 1096). The following applies: small-molecule microarray, 635 nm fluorescence, higher = more signal.
The nature of test [20]: probe aEGFR binding to arrayed compounds – biochemical, biotinylated probe, 635/667 nm fluorescence, primary screen (AID 1097).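 Note: probe is a biotinylated anti-EGFR antibody binding compounds printed on slides; score combines fluorescence near 667 nm and signal to noise of each spot.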 To be noted: small-molecule microarray, higher = more signal.

Pro-neuregulin-1, membrane-bound isoform (Homo sapiens), sequence (Q02297 whole entry, looked up, the tested form may be a part, canonical isoform): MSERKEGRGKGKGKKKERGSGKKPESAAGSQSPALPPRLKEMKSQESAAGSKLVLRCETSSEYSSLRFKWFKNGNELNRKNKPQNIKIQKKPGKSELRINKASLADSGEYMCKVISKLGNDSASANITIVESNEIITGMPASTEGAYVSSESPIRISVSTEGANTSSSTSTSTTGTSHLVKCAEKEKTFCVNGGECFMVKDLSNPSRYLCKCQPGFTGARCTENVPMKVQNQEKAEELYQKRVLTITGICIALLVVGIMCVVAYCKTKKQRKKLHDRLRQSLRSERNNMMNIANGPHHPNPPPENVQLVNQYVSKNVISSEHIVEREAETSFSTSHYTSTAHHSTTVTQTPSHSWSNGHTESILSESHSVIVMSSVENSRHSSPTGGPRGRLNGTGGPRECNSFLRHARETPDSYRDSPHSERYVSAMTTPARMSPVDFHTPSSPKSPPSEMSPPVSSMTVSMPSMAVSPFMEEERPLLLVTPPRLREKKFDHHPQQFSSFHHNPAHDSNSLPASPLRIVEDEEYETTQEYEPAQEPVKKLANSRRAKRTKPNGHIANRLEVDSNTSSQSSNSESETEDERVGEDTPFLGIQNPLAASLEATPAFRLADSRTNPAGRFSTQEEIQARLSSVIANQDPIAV
Torsin-1A-interacting protein 2 (Homo sapiens), sequence (Q8NFQ8 whole entry, looked up): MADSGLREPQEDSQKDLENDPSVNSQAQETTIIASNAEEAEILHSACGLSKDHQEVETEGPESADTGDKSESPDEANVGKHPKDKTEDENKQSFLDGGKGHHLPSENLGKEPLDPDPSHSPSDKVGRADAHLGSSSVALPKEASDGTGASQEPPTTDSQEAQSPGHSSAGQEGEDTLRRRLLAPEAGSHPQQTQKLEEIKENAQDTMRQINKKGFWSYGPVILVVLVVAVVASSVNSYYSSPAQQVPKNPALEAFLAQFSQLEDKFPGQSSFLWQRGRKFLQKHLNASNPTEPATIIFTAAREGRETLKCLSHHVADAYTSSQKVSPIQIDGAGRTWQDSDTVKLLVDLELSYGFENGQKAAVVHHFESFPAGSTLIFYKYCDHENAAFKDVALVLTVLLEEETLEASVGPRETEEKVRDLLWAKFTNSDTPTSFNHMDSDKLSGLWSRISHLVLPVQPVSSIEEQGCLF
Neurogenic locus notch homolog protein 3 (Homo sapiens), sequence (Q9UM47 whole entry, looked up): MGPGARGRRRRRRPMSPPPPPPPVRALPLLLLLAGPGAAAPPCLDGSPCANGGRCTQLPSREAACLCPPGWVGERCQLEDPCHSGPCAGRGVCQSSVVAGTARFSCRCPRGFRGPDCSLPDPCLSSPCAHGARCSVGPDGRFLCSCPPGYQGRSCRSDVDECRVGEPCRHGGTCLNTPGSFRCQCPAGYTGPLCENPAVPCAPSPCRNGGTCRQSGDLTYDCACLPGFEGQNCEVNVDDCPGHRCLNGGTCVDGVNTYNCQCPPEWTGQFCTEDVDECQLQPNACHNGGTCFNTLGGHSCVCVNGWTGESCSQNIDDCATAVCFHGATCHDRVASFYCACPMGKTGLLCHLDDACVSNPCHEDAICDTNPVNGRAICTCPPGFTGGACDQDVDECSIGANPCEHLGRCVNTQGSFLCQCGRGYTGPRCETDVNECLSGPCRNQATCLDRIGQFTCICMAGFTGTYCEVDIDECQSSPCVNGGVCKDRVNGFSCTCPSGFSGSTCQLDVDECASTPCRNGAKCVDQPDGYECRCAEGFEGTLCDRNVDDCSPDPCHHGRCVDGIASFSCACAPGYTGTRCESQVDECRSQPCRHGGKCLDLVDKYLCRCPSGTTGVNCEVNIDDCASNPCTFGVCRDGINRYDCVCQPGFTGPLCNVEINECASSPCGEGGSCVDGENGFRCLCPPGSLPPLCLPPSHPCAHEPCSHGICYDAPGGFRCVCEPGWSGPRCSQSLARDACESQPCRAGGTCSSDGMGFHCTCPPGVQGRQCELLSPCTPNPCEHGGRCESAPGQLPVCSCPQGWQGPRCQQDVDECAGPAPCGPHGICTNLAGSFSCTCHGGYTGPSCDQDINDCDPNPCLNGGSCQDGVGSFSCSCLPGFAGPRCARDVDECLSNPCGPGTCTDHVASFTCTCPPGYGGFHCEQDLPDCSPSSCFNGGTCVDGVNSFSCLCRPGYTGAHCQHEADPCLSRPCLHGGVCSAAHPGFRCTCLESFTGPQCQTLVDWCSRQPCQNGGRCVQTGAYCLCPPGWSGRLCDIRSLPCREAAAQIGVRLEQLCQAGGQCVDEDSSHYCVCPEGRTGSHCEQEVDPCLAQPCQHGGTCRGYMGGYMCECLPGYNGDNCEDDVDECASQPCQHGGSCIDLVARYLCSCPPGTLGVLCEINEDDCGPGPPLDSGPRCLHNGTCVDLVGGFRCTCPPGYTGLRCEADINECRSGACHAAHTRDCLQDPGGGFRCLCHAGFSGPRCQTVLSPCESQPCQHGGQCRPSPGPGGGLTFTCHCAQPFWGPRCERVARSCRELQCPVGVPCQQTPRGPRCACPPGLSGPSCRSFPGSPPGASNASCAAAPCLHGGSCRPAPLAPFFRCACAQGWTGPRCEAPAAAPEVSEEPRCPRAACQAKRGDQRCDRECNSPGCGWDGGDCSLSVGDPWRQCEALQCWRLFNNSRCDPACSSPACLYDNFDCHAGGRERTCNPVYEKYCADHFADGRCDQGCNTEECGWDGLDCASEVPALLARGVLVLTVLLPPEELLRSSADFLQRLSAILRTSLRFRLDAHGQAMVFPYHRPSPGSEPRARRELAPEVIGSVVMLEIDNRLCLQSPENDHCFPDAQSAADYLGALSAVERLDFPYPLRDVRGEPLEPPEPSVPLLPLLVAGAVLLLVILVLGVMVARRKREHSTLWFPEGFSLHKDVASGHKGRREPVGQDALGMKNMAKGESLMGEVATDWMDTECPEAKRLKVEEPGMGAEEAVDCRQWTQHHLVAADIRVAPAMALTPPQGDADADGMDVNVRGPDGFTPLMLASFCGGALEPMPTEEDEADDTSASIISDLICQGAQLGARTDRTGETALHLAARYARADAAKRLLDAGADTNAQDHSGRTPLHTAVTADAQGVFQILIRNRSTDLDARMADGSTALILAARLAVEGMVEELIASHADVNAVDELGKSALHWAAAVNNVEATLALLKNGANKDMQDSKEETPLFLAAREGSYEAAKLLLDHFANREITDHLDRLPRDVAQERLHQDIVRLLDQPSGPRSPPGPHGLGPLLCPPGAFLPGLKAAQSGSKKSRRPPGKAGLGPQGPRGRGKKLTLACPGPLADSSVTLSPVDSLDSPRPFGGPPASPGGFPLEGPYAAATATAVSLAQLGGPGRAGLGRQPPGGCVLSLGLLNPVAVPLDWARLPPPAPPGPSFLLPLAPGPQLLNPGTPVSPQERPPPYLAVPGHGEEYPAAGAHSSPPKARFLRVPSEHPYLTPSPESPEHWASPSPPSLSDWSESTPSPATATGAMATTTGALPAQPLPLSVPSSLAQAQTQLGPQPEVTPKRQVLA

In the case of `COCCOC(=O)N1C(=O)[C@@]2(c3cc(C#CC4(O)CCCCCC4)ccc31)[C@H](c1ccccc1OCCO)N1[C@H](c3ccccc3)[C@H](c3ccccc3)OC(=O)[C@H]1[C@@H]2C(=O)Nc1nc2ccccc2s1`, the composite z-score in test [1] was -0.172; in test [2] it was 1.05; in test [3] it was 0.0359; in test [4], 0.659; in test [5] it was 1.11; in test [6], 0.41. For the same compound, the composite z-score in test [7] is 1.26; in test [9], 0.325; in test [10], -0.121; in test [11], 1.55; in test [15], 2.09; in test [17] it was 0.0498. The composite z-score in test [18] was 0.724; in test [19] it was 1.09; in test [20], 0.0403. Further, the z-score was 1.54 (inactive) in [8]; 2.04 (inactive) in [12]; -0.312 (inactive) in test [13]; 3.94 (inactive) in test [14]; 2.69 (inactive) in test [16].

Regarding `Cc1ccc(S[C@]2(C(=O)NCCN3CCOCC3)CC(=O)N(Cc3cc(C(F)(F)F)cc(C(F)(F)F)c3)[C@@H]2c2ccc(CO)cc2)cc1`, the composite z-score in test [1] was 0.62; in [2] it was -0.439; in test [3], -0.15; in test [4] it was -1.35; in test [5], -1.26; in test [6], 1.04. For the same compound, the composite z-score was -0.382 in test [7]; -0.341 in [9]; -0.0632 in test [10]; 1.24 in test [11]; 1.47 in test [15]; -0.136 in test [17]. The composite z-score in test [18] is -0.984; in test [19], -0.54; in [20], -0.252. The z-score was -1.67 (inactive) in [8]; -1.03 (inactive) in test [12]; -3.43 (inactive) in test [13]; -2.07 (inactive) in test [14]; 0.611 (inactive) in [16].

Take `COC(=O)C(CC#Cc1ccc2c(c1)[C@]1(C(=O)N2)[C@H](C(N)=O)[C@H]2C(=O)O[C@H](c3ccccc3)[C@H](c3ccccc3)N2[C@@H]1c1ccc(O)cc1)C(=O)OC`: the composite z-score in test [1] is -0.343; in [2], -0.067; in test [3] it was -0.245; in [4], -1.28; in test [5], -0.618; in test [6], 0.205. In addition, the composite z-score in test [7] is 0.699; in test [9] it was -0.882; in [10], 0.384; in [11], -0.95; in [15], 0.0509; in [17] it was -0.117. For the same compound, the composite z-score in [18] is -1.1; in test [19] it was -1.23; in test [20], -0.442. The z-score in [8] was -0.117 (inactive); in test [12], 0.337 (inactive); in [13], -1.04 (inactive); in test [14] it was 0.484 (inactive); in test [16] it was 1.61 (inactive).

For `CC(CO)N1C(=O)[C@@H]2C3C(=O)OCCC/C=C\[C@H]3OC23C=CCN(Cc2ccccc2)C(=O)[C@@H]13` (stereo not given in full), the composite z-score was 0.418 in test [1]; -0.338 in test [2]; -0.143 in test [3]; -0.486 in test [4]; -0.847 in test [5]; -0.512 in test [6]. The composite z-score in test [7] was 0.18; in test [9], -0.0745; in test [10] it was -0.0239; in test [11], 0.432; in test [15], -0.0166; in [17] it was -0.16. Also, the composite z-score was -0.545 in test [18], -0.505 in [19] and -0.186 in test [20]. The z-score in [8] was 0.227 (inactive); in [12], -0.537 (inactive); in test [13], -2.16 (inactive); in test [14], -0.875 (inactive); in test [16], 2.31 (inactive).

As for `C=CCNC(=O)[C@H]1[C@@H]2C(=O)O[C@@H](c3ccccc3)[C@@H](c3ccccc3)N2[C@@H](c2ccccc2OCCO)[C@]12C(=O)N(C(=O)OCCOC)c1ccc(C#CCCO)cc12`, the composite z-score was 1.61 in test [1]; 1.31 in [2]; 0.0603 in test [3]; 0.853 in [4]; 0.83 in [5]; 0.79 in test [6]. Moreover, the composite z-score was 1.11 in [7]; 1.24 in test [9]; 0.511 in test [10]; 1.43 in test [11]; 1.36 in [15]; 0.994 in test [17]. In addition, the composite z-score came out at 1.59 in test [18], 1.12 in test [19] and 0.596 in [20]. The z-score was -4.05 (inactive) in test [8]; 0.827 (inactive) in test [12]; -3.06 (inactive) in test [13]; 3.43 (inactive) in test [14]; 1.68 (inactive) in test [16].

Take `CC(C)(C)OC(=O)CC[C@@]12N=C(c3ccc(OCCCO)cc3)O[C@@H]1c1ccccc1CN(Cc1ccccc1)C2=O`: the composite z-score was 0.265 in [1]; 0.141 in [2]; -0.0118 in test [3]; 0.294 in [4]; 0.549 in [5]; 0.391 in test [6]. The composite z-score in test [7] was 1.14; in [9], 0.419; in [10], -0.069; in test [11], 1.56; in [15], 2.49; in test [17], -0.0664. The composite z-score in test [18] was 1.62; in [19], 0.981; in [20], -0.103. Besides, the z-score in [8] is -4.73 (inactive); in test [12], 1.44 (inactive); in [13] it was -3.05 (inactive); in [14], 6.17 (inactive); in test [16] it was 1.36 (inactive).

Turning to `COCCOC(=O)N1C(=O)[C@@]2(c3cc(C#CC4(O)CCCCCC4)ccc31)[C@H](c1ccc(O)cc1)N1[C@H](c3ccccc3)[C@H](c3ccccc3)OC(=O)[C@H]1[C@@H]2C(N)=O`, the composite z-score in [1] was -0.0102; in test [2], 1.54; in test [3], 0.103; in test [4], 0.631; in test [5], 0.397; in test [6], 1.1. Moreover, the composite z-score was 0.874 in test [7]; 0.351 in [9]; -0.0173 in [10]; 1.5 in test [11]; 2.01 in test [15]; 0.178 in test [17]. The values for the composite z-score in test [18], in [19] and in test [20] were 0.0282, 0.928 and -0.0924, respectively. For the same compound, the z-score is -0.868 (inactive) in test [8]; -0.549 (inactive) in test [12]; -3.29 (inactive) in test [13]; -0.624 (inactive) in [14]; 2.01 (inactive) in test [16].

In the case of `O=C1N(CCS(=O)(=O)c2ccccc2)Cc2ccccc2[C@@H]2OC(c3ccc(OCCCO)cc3)=N[C@]12Cc1ccccc1`, the composite z-score came out at 1.02 in [1]; 0.397 in [2]; 0.196 in test [3]; 0.849 in test [4]; 1.5 in [5]; 1.84 in [6]. For the same compound, the composite z-score was 1.39 in test [7]; 0.843 in test [9]; -0.338 in test [10]; 1.53 in test [11]; 3.4 in test [15]; 0.657 in test [17]. Besides, the composite z-score in [18] stood at 1.1; in test [19], 1.01; in test [20] it was 0.442. The z-score in test [8] is -2.88 (inactive); in test [12], 2.44 (inactive); in test [13], 1.46 (inactive); in test [14] it was 9.7 (active); in test [16], 0.552 (inactive).

As for `COc1ccc([Si](C)(C)[C@@H]2[C@@H](CCn3cc(CCO)nn3)O[C@]3(C(=O)N(Cc4ccc(N5C(=O)c6cccc7cccc5c67)cc4)c4ccccc43)[C@H]2C)cc1`, the composite z-score in test [1] was -0.279; in test [2] it was 0.749; in test [3] it was -0.0656; in test [4] it was -0.0139; in [5], 0.142; in test [6], 1.26. Moreover, the composite z-score in [7] is 0.742; in test [9] it was 0.299; in test [10] it was 0.154; in test [11], 1.51; in [15], 0.986; in test [17] it was -0.0564. The composite z-score in test [18] is 0.376; in test [19], 0.802; in test [20], -0.0138. The z-score in test [8] was -3.48 (inactive); in [12], 0.0277 (inactive); in test [13], 0.858 (inactive); in test [14], 12.7 (active); in test [16] it was 2.61 (inactive).
